Source: PubChem BioAssay
Pf Dd2 inh: inhibitors of Plasmodium falciparum Dd2 growth; Potency, µM (series often up to 28.9 µM), without a hit: at the highest dose activity, negative = inhibition, hits mostly inhibitors; P. falciparum Dd2 growth, SYBR Green, 72 h; AID 1347417; 120,000 compounds, 4.3% hits; active means well fitted inhibition curve with a large enough effect;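 further: plate controls were DMSO vehicle for no effect and reference drug for full effect; nearly all actives have a fitted effect of over 65% in size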
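Infected erythrocytes (Dd2, 0.3% parasitemia, 2.5% hematocrit final) are added to compound in RPMI-1640/Albumax II medium, grown 72 h at 37C in low oxygen, then lysed with saponin/Triton-X containing SYBR Green and read by fluorescence.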
Numbers without * were called inactive; i = inactive; [ ] = dose if it differs, or a comment. This excerpt belongs to a sample that is enriched for hits. Potency means the concentration at half of the fitted maximal effect.

SMILES	Pf Dd2 inh
Cc1ccc(CNC(=O)N2CCC(Oc3ccccc3-c3nc(C)no3)C2)cc1 (configuration not stated)	-18%
Cc1nc(-c2ccc(F)cc2)n(CC(=O)Nc2cc(F)ccc2F)c(=O)c1CCO	-16%
Cc1cnc(C(=O)N2CCCC(C(=O)NCc3ccccc3)CCNC(=O)CC2)cn1 (configuration not stated)	i
Cc1nc(C)n(CCCNc2nccc(-c3ccccn3)n2)n1	0%
CCC(O)c1cc2n(n1)CCN(C(=O)Cn1nc(C)c3ccccc3c1=O)C2 (configuration not stated)	2%
O[C@@H]1C[C@@H](c2nc(-c3ccc(F)cc3)no2)N(Cc2ncc[nH]2)C1	i
Cc1cc2cc(-c3c(C)noc3C)nc(N(C)C)c2o1	i
COc1cccc(C(=O)N2CCCN(c3cc(-c4ccc(Cl)cc4)[nH]n3)CC2)c1	4µM*
CCCCCS(=O)(=O)c1oc(-c2cccs2)nc1S(=O)(=O)c1ccc(C)cc1	7%
Cc1cc(C)c2c(CC(=O)N[C@@H]3CCOC[C@H]3Oc3ccccn3)coc2c1	-23%
Cc1cc(OCC(=O)Nc2cc(-c3nc4ncccc4o3)ccc2C)ccc1Cl	10µM*
COc1ccc(C(C)=O)cc1CSc1nc(NCc2ccc(Cl)cc2)c2ccccc2n1	i
Cc1ccccc1Cn1c(SCc2ccc(C(=O)NCCc3ccccc3)cc2)nc2ccncc21	7.1µM*
COCc1cc(=O)n(CC(=O)Nc2cccc(Cl)c2)c(N2CCOCC2)n1	-14%
Cc1ccccc1-c1nn(-c2ccc(F)cc2F)cc1CN1CCC[C@@H]1C(N)=O	-17%
CC(C)NC(=O)C(NC(=O)c1ccc2c(c1)OCO2)C1CCN(C(=O)c2ccc(Cl)cc2)CC1 (configuration not stated)	i
O=C([C@@H]1C[C@H](Oc2ccccc2)CN1C(=O)C1(c2ccccc2)CC1)N1CCCC1	1.8µM*
Cc1ccc(NC(=O)c2nn(C)c3c2CS(=O)(=O)c2ccccc2-3)c(Cl)c1	-1%
Cc1ccc(C(=O)N2CCC(Oc3ccccc3-c3nc(-c4ccncc4)no3)C2)cn1 (configuration not stated)	i
O=C(C[C@@H]1CCNC[C@@H]1Cc1cc(CC2CCCCC2)on1)NCc1ccco1	i
Cc1ccc(NC(=O)N2CCCC(c3noc(COc4ccccc4F)n3)C2)c(C)c1 (configuration not stated)	-15%
Cc1cccc(-c2nccc3c(=O)cc(N4CCN(C)CC4)oc23)c1	-7%[44.1 µM]
COc1cncc(N2C[C@@H]3[C@H](C2)N(CCOc2ccccc2)C(=O)C(C)(C)[S+]3(=O)[O-])c1	-1%
COc1ccc(-c2cc3ccc(O)c(CN4CCCC(C)C4)c3oc2=O)cc1OC (configuration not stated)	4.5µM*
COc1cccc(C(=O)N2C(C(=O)NCc3ccccc3)COC23CCN(C(=O)C2CC2)CC3)c1 (configuration not stated)	-23%
SMILES	Pf Dd2 inh
O=C(NC1CCOCC1)c1ccc(OC2CCN(Cc3ccccn3)CC2)cc1	-2%
COc1cccc(NC(=O)CCC2CCN(C(=O)C(C)n3cncn3)CC2)c1 (configuration not stated)	-11%
CCn1ccc2sc(C)c(C(=O)NCc3ccc(OC)cc3OC)c2c1=O	-24%
CCc1ccc(NC(=O)CC2C(=O)N(c3ccc(Cl)cc3)C(=O)N2C2CCCC2)cc1 (configuration not stated)	10µM*
O=C(c1ccc2c(c1)OCO2)N1CCC(Cc2nc(-c3ccccc3)no2)CC1	5%
CCOc1ccc(NC(=O)C(NS(=O)(=O)c2cccc3nsnc23)c2ccccc2)cc1 (configuration not stated)	22%
COc1ccccc1N1CCN(S(=O)(=O)c2cc3[nH]c(=O)c(=O)[nH]c3cc2C)CC1	-7%
Cc1cc(C(=O)N[C@H](C)c2onc(-c3ccc(F)cc3)c2C(=O)O)nn1C	15%[44.1 µM]
Cc1cc(C(=O)N2CC[C@H](NS(=O)(=O)c3cccs3)C[C@H]2C(=O)N[C@H](C)C(N)=O)n(C)n1	3%
CN(Cc1ccc(F)cc1)C(=O)Cc1ccc(F)cc1	i
O=C(CN1CCN(c2ccc(Cl)cc2)CC1)Nc1ccc(Cl)c(C(F)(F)F)c1	25%
NC(=O)CN1C(=O)CO[C@H]2CN(CCCc3ccccc3)C[C@H]21	-12%[44.1 µM]
Cc1nnc(-c2cc(-c3ccccc3Oc3ccccc3)ccn2)n1Cc1cccnc1	-6%[44.1 µM]
Cc1c(CNC2CCCCC2)c(C(=O)O)c(C)n1Cc1ccc(Cl)cc1	-25%
C#CCN(C)C(=O)C[C@@H]1c2nc(NC(=O)CCCCC)sc2C[C@@H]2[C@](C)(CO)[C@H](O)CC[C@]21C	10µM*
CC(C)NC(=O)NC[C@H]1O[C@@H](CO)[C@@H](O)[C@H]1N(C)CCN(C)C	1%[44.1 µM]
O=C(NCCSc1c(-c2ccc(Br)cc2)[nH]c2ccccc12)c1ccc(S(=O)(=O)N2CCOCC2)cc1	5.6µM*
O=C(c1ccccc1)N1CCC2(CC1)CC(N(Cc1ccc(F)cc1)C1CC1)CCO2 (configuration not stated)	7.9µM*
O=C1C(N2CCN(S(=O)(=O)c3ccc(F)c(F)c3)CC2)CCN1CCc1ccccc1 (configuration not stated)	i
COCCS(=O)(=O)c1ncc(CN2CC[C@@H]3CCCC[C@H]3C2)n1Cc1ccccc1	6.3µM*
COc1ccc(C2C=C(c3ccccc3)Nc3nc(NC(=O)/C=C/c4ccccc4Cl)nn32)cc1 (configuration not stated)	7.1µM*
COc1cccc(Nc2cn(C)c(=O)n3cc(COc4ccccc4)nc23)c1	-3%[44.1 µM]
CCC1Oc2ccc(NC(=O)Cc3ccccc3)cc2CN(Cc2cccc(OC)c2)C1=O (configuration not stated)	-18%
CCc1nncn1C1CCN(C(=O)c2ccc(OC)cc2)CC1	-6%
COc1ccc(C(=O)NC(C(=O)NCC(C)C)C2CCN(C(=O)c3ccccc3F)CC2)cc1 (configuration not stated)	i
SMILES	Pf Dd2 inh
O=C1CCN(S(=O)(=O)c2ccccc2)CCCN(C(=O)Cc2cccc(F)c2)CCN1	-13%
Cc1cc(C)nc(N2C[C@H]3OC(=O)N(CCc4cccc(Cl)c4)[C@H]3C2)n1	6%
COc1ccc(Br)c2c1-c1nc(NC(=O)c3ccc(F)cc3)sc1C2	2.8µM*
Cc1ccc(-n2nc(C(=O)NCCc3cccc(C)c3)c3c4ccccc4n(C)c3c2=O)cc1	i
COc1ccc(C(=O)N2CCc3nc(C(C)C)nc(-c4ccc(O)cc4)c3C2)cc1	8.9µM*
CN1CCC(Cn2ccc3c(N4CCOCC4)nc(-c4cccc5[nH]ccc45)cc32)CC1	-25%[44.1 µM]
CCOc1ccc(CCNC(=O)c2cn(-c3cccc(OC)c3)c(=O)c3ccccc23)cc1	-23%
Cc1cc(C(=O)Nc2ccc([C@H]3OCC(=O)N(Cc4ccccc4)[C@@H]3CO)cc2)n(C)n1	i
CCC(=O)NCC1c2cc(OC)c(OC)cc2CCN1C(=O)Nc1ccccc1 (configuration not stated)	-5%
Cn1c(C(=O)NCC2CC2)nc2nc(-c3ccccc3)c(Cl)cc21	-13%[44.1 µM]
O=C(Nc1ccc(Br)cc1)c1ccc(Br)c(S(=O)(=O)N2CCCCC2)c1	-6%
Cc1cc2nn(-c3ccccc3)nc2cc1NC(=O)c1cccc2c(Cl)cccc12	46%
CCN(CC)CCSc1nnc2c3cc(F)ccc3n(CC)c2n1	-15%
O=C(NCCC1CCN(C(=O)Nc2cccc(F)c2)CC1)C1CCCC1	i
O=C(c1ccccc1OC1CCN(C2Cc3ccccc3C2)CC1)N1CCCCC1	-18%
COc1ccc(-c2[nH]ncc2CNC(=O)C2CC3(CCNCC3)CN2)cc1 (configuration not stated)	7%
